High-throughput results from PubChem BioAssay.
Most compounds without a hit are left out; they make up all but 2.4% or so of the library.
Cruzain inh Det: blocks cruzain activity in presence of Triton detergent. Potency, µM, most hits filed as inhibitors. purified cruzain, Z-FR-AMC fluorescence, 0.01% Triton. 200,000 tested, 0.43% active. AID 1478. P25779; further: nearly all actives have a fitted effect of over 40% in size
Target sequence (P25779 123-467 limits assumed): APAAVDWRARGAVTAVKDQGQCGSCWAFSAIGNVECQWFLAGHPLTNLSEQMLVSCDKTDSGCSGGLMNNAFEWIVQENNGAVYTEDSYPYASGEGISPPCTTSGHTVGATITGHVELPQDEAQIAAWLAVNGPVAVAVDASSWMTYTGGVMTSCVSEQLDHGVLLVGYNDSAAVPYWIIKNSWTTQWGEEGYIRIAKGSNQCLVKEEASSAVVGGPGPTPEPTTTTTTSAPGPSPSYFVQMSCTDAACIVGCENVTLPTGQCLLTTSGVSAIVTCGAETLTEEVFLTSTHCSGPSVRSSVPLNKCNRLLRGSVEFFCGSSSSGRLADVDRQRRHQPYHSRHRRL
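Cysteine protease activity tested under reducing, mildly acidic conditions (100 mM sodium acetate pH 5.5, 5 mM DTT) plus 0.01% Triton X-100. Cruzain 1.5 nM; substrate Z-FR-AMC 2 uM; 15 min compound preincubation at room temperature.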
Cruzain inh noDet: blocks cruzain activity in detergent-free assay; P25779; Potency, µM, actives largely listed as inhibitors; purified cruzain, Z-FR-AMC fluorescence, no detergent; 200,000 tested, 2.3% active; further: nearly all actives have a fitted effect of over 40% in size
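Purified cruzain at 1.5 nM, pre-incubated 15 min with compound at room temperature in 100 mM sodium acetate pH 5.5, 5 mM DTT, 0.00005% Triton X-100. Reaction started with 2 uM Z-FR-AMC; AMC fluorescence increase over 60 s gives rate.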
Each line names hits and unclear results; the compound was inactive in the other large screens; ! = a repeat was not active. The call rests on the fitted dose curve; in most records, active means well fitted curve in the direction sought with a large enough effect; inconclusive means small, poorly fitted or top-dose-only effect, or another doubt; inactive means no such curve, though single readings can be large; an effect the other way counts as inactive or inconclusive.

CC12CN3CC(C)(CN(C1)C3c1ccc(OCc3ccccc3)cc1)C2=O (stereo not drawn)	none
CC(CNC(=O)C1CCN(Cc2cc3ccccc3n2Cc2ccccc2)CC1)c1ccccc1 (stereo not drawn)	none
CC(C)(C)OC(=O)N1CCC(c2c(C(=O)N3CCN(c4ccc(Cl)cc4)CC3)cnn2-c2ccc(F)cc2F)CC1	none
Cc1ccc(-n2c(SCC(=O)Nc3ccc4c(c3)OCO4)nc3c([nH]c4ccccc43)c2=O)cc1	Cruzain inh noDet 13µM
Cc1ccccc1C(=O)Nc1ccc(-c2nc3ccc(C(=O)c4ccccc4)cc3[nH]2)cc1	Cruzain inh noDet 12.6µM
CC(=O)C1(C)CC2(CC(C)(C)OC2=O)C(=O)O1 (stereo not drawn)	none
Cc1cc2c(C(C)C)c(O)c(O)c(C=O)c2c(O)c1-c1c(C)cc2c(C(C)C)c(O)c(O)c(C=O)c2c1O	Cruzain inh Det 25.1µM!, Cruzain inh noDet inconclusive
COc1cc(/C=C/C(=O)Nc2ccc(N3CCCCC3)c(S(=O)(=O)Nc3ccccc3Cl)c2)cc(OC)c1OC	none
CC1CCc2c(sc(NC(=O)Cn3nc(C(F)(F)F)c4c3CCCCC4)c2C#N)C1 (stereo not drawn)	Cruzain inh noDet 20µM
Cc1ccc(Cl)c2sc(NC(=O)CS(=O)(=O)c3ccc(Cl)cc3)nc12	none
O=C1NN(c2ccccc2)C(=O)/C1=C\c1cccc(OC(=O)c2cccs2)c1	Cruzain inh noDet inconclusive
Cc1cccc(C)c1NC(=O)Cn1cnc2c(=O)n(C)c(=O)n(C)c21	none
CCN(CCCNC(=O)CSc1cc(=O)n(C)c2cc(Cl)ccc12)c1ccccc1	Cruzain inh noDet inconclusive
Cn1c(=O)[nH]c(=O)c2c1nc1n2CCN1c1ccccc1	none
COc1ccc(NC(=O)Cn2c(=O)n(Cc3ccccc3)c(=O)c3oc4ccccc4c32)cc1Cl	none
CC(C)(C)OC(=O)N1CCC(c2c(C(=O)N3CCCCC3)cnn2-c2ccccc2Cl)CC1	Cruzain inh noDet inconclusive
Cc1cc(C)nc(/N=C(/NC(=O)Nc2ccc(Cl)c(Cl)c2)Nc2cccc(Cl)c2)n1	Cruzain inh noDet 7.94µM
COc1nc(N2CCCCCC2)nc(N2CCCCCC2)n1	none
CCN(CC)S(=O)(=O)c1cc(-c2ccc(=O)n(C(C)C(=O)Nc3cccc(C#N)c3)n2)ccc1C (stereo not drawn)	Cruzain inh noDet inconclusive
COc1ccc(-c2cc(C(F)(F)F)nc(N3CCN(C)CC3)n2)cc1	none
Cc1ccc(NC(=O)COC(=O)c2csc3c2CCC(C)C3)cc1S(=O)(=O)N1CCCCC1 (stereo not drawn)	Cruzain inh noDet 25.1µM
O=C1c2cccc3cccc(c23)C(=O)N1c1ccc2ncccc2c1	Cruzain inh Det 17.8µM, Cruzain inh noDet inconclusive
COC(=O)c1nn(-c2ccccc2)c2nnc(Cc3ccc(C)cc3)c(=O)n12	none
c1cc2ccc3cccc4ccc(c1)c2c34	none
COc1ccccc1N/C(=N/c1nc(C)cc(C)n1)NC(C)=O	none
O=C(Nc1ccc2c(c1)OCO2)C1CCN(S(=O)(=O)Cc2ccccc2)CC1	none
CCOCCCNC(=O)C(NC(=O)C1CCC(C)CC1)C(C)C (stereo not drawn)	none
Cc1ccc(CN2CCSc3ccc(C(=O)Nc4ccc(Cl)cc4)cc32)cc1	Cruzain inh noDet 7.9µM
COc1ccc(-c2nn(-c3ccccc3)cc2C(=O)n2nnc3ccccc32)cc1	Cruzain inh noDet 15.8µM
c1coc(-c2nc3ccccc3nc2-c2ccco2)c1	Cruzain inh Det 14.1µM, Cruzain inh noDet 12.6µM
Cc1ccc(-c2nnc(Nc3cccc(Br)c3)c3ccccc23)cc1S(=O)(=O)N1CCN(C)CC1	none
CCSc1nc(N)c(C#N)c(-c2ccco2)c1C#N	Cruzain inh Det inconclusive, Cruzain inh noDet 20µM
COc1ccccc1N1CCN(S(=O)(=O)c2ccccc2F)CC1	none
C/C(=N\N=C(/N)SC1CC(=O)N(c2ccc(Cl)c(Cl)c2)C1=O)c1cccs1 (stereo not drawn)	Cruzain inh noDet 31.6µM
O=[N+]([O-])c1cccc(/C=N/Nc2nnc(-c3ccccc3)c(-c3ccccc3)n2)c1	Cruzain inh noDet 7.9µM
CC(C)OCCCn1c(=O)c2ccccc2n2c(-c3ccc(F)cc3)nnc12	none
C[C@@H](C(=O)Nc1ccc2ccccc2c1)[C@@H]1C[C@@]1(C)[C@@H](NS(=O)(=O)c1ccc2ccccc2c1)c1ccccc1	Cruzain inh noDet 7.9µM
Cc1nc(SCC(=O)c2cc3ccccc3oc2=O)c(C#N)c(-c2ccccc2)c1C(=O)Nc1ccccc1	Cruzain inh noDet 20µM
Cc1ccc(S(=O)(=O)N2CCCc3cc(NS(=O)(=O)c4cccc(Cl)c4)ccc32)cc1	Cruzain inh noDet 25µM
Cc1ccc2nc(-c3ccc(NC(=O)c4ccco4)cc3)[nH]c2c1	Cruzain inh Det 25.1µM
CCCOc1ccc(C2C(=O)N(C3CCCCCC3)CC(=O)N2CCCOCC)cc1OC (stereo not drawn)	Cruzain inh noDet inconclusive
COc1ccc(CCNC(=O)C(C)n2c(=O)cc(-c3ccccc3)c3c(C)nn(C)c32)cc1OC (stereo not drawn)	Cruzain inh noDet inconclusive
O=C(C1CCCN(S(=O)(=O)c2ccc(Br)s2)C1)N1CCN(c2ccccc2F)CC1 (stereo not drawn)	none
Cc1ccc2c(c1)c(N=NC(N)=S)c(O)n2Cc1ccccc1	Cruzain inh Det inconclusive, Cruzain inh noDet 2.5µM
Cc1ccc(-c2nnc(NCc3nc4ccccc4[nH]3)c3ccccc23)cc1S(=O)(=O)N1CCCCC1	Cruzain inh noDet 13µM
COc1ccc(N2CCN(C(=O)CSc3nnc4c5cc(C)ccc5n(C)c4n3)CC2)cc1	Cruzain inh noDet inconclusive
COc1ccc(OC)c(NC(=O)CN2C(=O)COc3ccc(S(=O)(=O)NC4CCCC4)cc32)c1	none
O=[N+]([O-])c1ccc(-c2nc(-c3cccs3)c(-c3cccs3)[nH]2)cc1	Cruzain inh noDet 31.6µM
CCc1ccc(NC(=O)Cn2c(=O)n(CCCC(=O)NCc3ccccc3Cl)c(=O)c3ccccc32)cc1	none
Cc1nc(CNS(=O)(=O)c2ccc3ccccc3c2)cs1	none
CCn1c2ccccc2c2cc(NC(=O)c3ccc(Br)o3)ccc21	Cruzain inh Det 12.6µM
Cc1ccccc1Nc1sc(C(=O)c2ccccc2)c(N)c1C(=O)NCc1ccc(Cl)cc1	Cruzain inh noDet 5.01µM
O=C(Nc1ccc(Oc2ccccc2)cc1)c1ccc(F)c(S(=O)(=O)N2CCN(c3ccccc3F)CC2)c1	Cruzain inh noDet 7.9µM
CC(C)Oc1ccc(CNC(=O)Nc2ccc3c(c2)N(C)C(=O)c2ccccc2S3)cc1	none
Cc1ccc(NC(=O)CN2CCN(c3ccccc3F)CC2)cc1F	none
Cc1sc2ncn(CC(=O)N3CCN(c4ccccc4F)CC3)c(=O)c2c1S(=O)(=O)N1CCN(c2ncccn2)CC1	none
COc1cccc(CNC(=O)c2ccc(CSc3nc4ccncc4n3Cc3cccc(C)c3)cc2)c1	none
C[C@@H]1O[C@@H](O)[C@@H](O)[C@H](O)[C@H]1O	none
CCc1cccc(-n2c(=O)c3cccnc3n2CC(=O)Nc2ccc(OC)c(Cl)c2)c1	Cruzain inh noDet 25.1µM
CC1CCc2c(C(=O)OCC(=O)Nc3cccc(S(=O)(=O)N4CCCCCC4)c3)csc2C1 (stereo not drawn)	Cruzain inh noDet inconclusive
CN(C(=O)Cn1cc(S(=O)(=O)N2CCN(c3ccccc3F)CC2)c2ccccc2c1=O)c1ccc(Cl)cc1	none
Cc1ccc(C)c2c1[nH]c1ccccc12	none
COc1ccccc1N1CCN(S(=O)(=O)c2cc(C(=O)Nc3ccc(Oc4ccccc4)cc3)ccc2F)CC1	Cruzain inh noDet 7.9µM
O=C(Cc1ccccc1)NNC(=O)Nc1ccc(Cl)c(Cl)c1	none
O=C(COc1ccc(Cl)cc1)N(Cc1ccccc1)c1nc(-c2ccccc2)cs1	Cruzain inh noDet 10µM
Cc1nnc(OC(C)C)c2nn(-c3ccccc3F)c(C)c12	none
